# This is part of a sample that, as a whole, favours compounds with a hit. Of some 83,000 tested, about 20% had one in any assay.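 A percent growth of 40 corresponds to 60% growth inhibition; 0 means no net growth; -100 means all cells died. Active threshold: below 10.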 The source made the active and inactive calls.
# System: UACC-257 melanoma
# Assay: NCI-60 one-dose screen, 48 h (100 = growth as untreated, 0 = no growth, -100 = all killed)
# Conditions: 10 µM unless noted
row,Structure (SMILES),growth
1,CC(=O)CCC(=O)OCc1cc(=O)c(O)co1,99.7% (inactive)
2,O=C(c1nc2ccccc2[nH]1)C1C(c2ccc(Cl)cc2)C2CC3CCCC[C@H]3N2[C@@]12C(=O)Nc1cc(Cl)ccc12 (stereo partly specified),45.7% (inactive)
3,COc1cccc(-c2nc3occn3c2-c2ccnc(NCCNS(=O)(=O)c3cccc4ccccc34)n2)c1,104% (inactive)
4,COc1cc(-c2n/c(=C\c3c(O)[nH]c4ccc(Cl)cc34)cc3c2=Nc2ccccc2-3)ccc1F,58.1% (inactive)
5,NNC(=O)c1ccc(-n2nc(-c3ccccc3)c3ccccc32)cc1,99.5% (inactive)
6,O=C1Nc2cc(-c3cccc(O)c3)ccc2/C1=C/c1ccc[nH]1,46% (inactive)
7,COc1cccc(/C=N/NC(=O)c2cnn3c2NC(c2ccccc2)C3)c1Oc1ccccc1 (stereo unspecified),86.3% (inactive)
8,S=c1cc(S)c2cc(Br)ccc2[nH]1,87.1% (inactive)
9,O=C(NCCc1ccccc1)Nc1ccc2cc3ccc(NC(=O)NCCc4ccccc4)cc3nc2c1,85.6% (inactive)
10,CCN(CC)CCCC(C)Nc1cc(O)cc2cccnc12 (stereo unspecified),93.8% (inactive)
11,CCOC(=O)C1=C(C)NC(SCc2cc(=O)oc3ccc(F)cc23)=N[C@@H]1c1cccc2ccccc12,109% (inactive)
12,COc1ccc(C(=O)c2cc(OC)c(OC)c(OC)c2)cc1O,69.3% (inactive)
13,CCCOC(=O)N[C@H]1CCc2c(Cl)c(OC)c(OC)c(OC)c2-c2ccc(SC)c(=O)cc21,72.4% (inactive)
14,Cc1ccc(/C=N/NC(=O)CSc2nc3ccccc3c(=O)n2Cc2ccc(S(N)(=O)=O)cc2)cc1,96.4% (inactive)
15,O=C(CCN1CCCC1)Nc1ccc2c(NCCCCc3ccccc3)c3ccccc3nc2c1,-60.8% (active)
16,CSc1nc2sc3cccc(Cl)c3n2c(=N)c1C#N,108% (inactive)
17,C#CCNC(=O)c1cccc2c1cc(C)n2-c1nc2c(c(NCc3ccccc3)n1)CCCC2,-30.5% (active)
18,Cc1ccc(S(=O)(=O)NNC(=O)/C(=C\c2ccc(Cl)cc2)c2nc3ccccc3s2)cc1,98% (inactive)
19,O=[N+]([O-])CC(c1ccccc1)c1c[nH]c2ccccc12 (stereo unspecified),55.8% (inactive)

row,Structure (SMILES),growth
1,Nc1nc(Nc2ccccc2SSc2ccccc2Nc2nc(N)nc(-c3ccc(C(F)(F)F)cc3)n2)nc(-c2ccc(C(F)(F)F)cc2)n1,106% (inactive)
2,CCCCCC(=O)Oc1ccc(/C(=C(\C)c2ccccc2)c2ccc(OCCN3CCCCC3)cc2)cc1,72.4% (inactive)
3,C/C(=N\Nc1cc(C)nc2ccc(Br)cc12)c1ccc([N+](=O)[O-])cc1,107% (inactive)
4,COc1cccc(-c2ccc3c(c2)NC(=O)/C3=C\c2ccc[nH]2)c1,77% (inactive)
5,CCC(=O)Oc1ccc(/C(=C(\C)c2ccccc2)c2ccc(OCCN3CCCCC3)cc2)cc1,72.1% (inactive)
6,COc1cc(CC(=O)c2ccc(O)c(OC)c2)ccc1O,80.1% (inactive)
7,Brc1ccc2[nH]cc(-c3cncn3CCc3ccccc3)c2c1,48.3% (inactive)
8,CCNC(=O)Oc1ccc(/C(=C(\C)c2ccccc2)c2ccc(OCCCN(C)C)cc2)cc1,3.23% (active)
9,O=C(/C=C/c1ccc(F)cc1)c1ccc(NC(=O)N2CCN(c3cc4c(cc3F)c(=O)c(C(=O)O)cn4C3CC3)CC2)cc1,97.2% (inactive)
10,O=S(=O)(NCCNc1nccc(-c2c(-c3cccc(O)c3)nc3occn23)n1)c1ccccc1,17.7% (inactive)
11,COc1ccc(C(=O)c2cc(C)c(OC)c(C)c2)c(OC)c1N(C(=O)CCl)C(=O)CCl,46.2% (inactive)
12,O=C(/C=C/c1ccc[nH]1)c1ccc(-n2ccc(C(F)(F)F)n2)c(F)c1,99.7% (inactive)
13,COc1ccc(C(=O)C2C(C#N)C(C#N)C3c4ccccc4C=CN23)cc1 (stereo unspecified),85.7% (inactive)
14,c1ccc(-c2cn3c(ccc4ccccc43)n2)cc1,78.9% (inactive)
15,CNC(=O)c1cccc(Cn2nc(C)c(NC(=O)c3ccc(COc4ccc(C(F)(F)F)cc4C)cc3)c2C)n1,20.7% (inactive)
16,COc1ccc(OC)c(-c2cc(-c3ccc(Cl)cc3)c3c(N)c(C(=O)c4ccc(Cl)cc4)sc3n2)c1,98.2% (inactive)
17,CCCOc1ccc(/C=N/Nc2cc(C)nc3ccc(Cl)cc23)cc1,89.8% (inactive)
18,O=C(Cc1ccccc1)NNc1nc(Cl)nc(N2CCN(C(c3ccccc3)c3ccccc3)CC2)n1,90.6% (inactive)
19,C#CCNC(=O)[C@H](Cc1ccccc1)NC(=O)[C@]12CC[C@@H](C(=C)C)[C@@H]1[C@H]1CC[C@@H]3[C@@]4(C)CCC(=O)C(C)(C)[C@@H]4CC[C@@]3(C)[C@]1(C)CC2,59.4% (inactive)

# System: M14 melanoma
# Assay: as above
# Conditions: 10 µM unless noted
row,Structure (SMILES),growth
1,CC(=O)CCC(=O)OCc1cc(=O)c(O)co1,99.4% (inactive)
2,O=C(c1nc2ccccc2[nH]1)C1C(c2ccc(Cl)cc2)C2CC3CCCC[C@H]3N2[C@@]12C(=O)Nc1cc(Cl)ccc12 (stereo partly specified),34.2% (inactive)
3,COc1cccc(-c2nc3occn3c2-c2ccnc(NCCNS(=O)(=O)c3cccc4ccccc34)n2)c1,117% (inactive)
4,COc1cc(-c2n/c(=C\c3c(O)[nH]c4ccc(Cl)cc34)cc3c2=Nc2ccccc2-3)ccc1F,14% (inactive)
5,NNC(=O)c1ccc(-n2nc(-c3ccccc3)c3ccccc32)cc1,77% (inactive)
6,O=C1Nc2cc(-c3cccc(O)c3)ccc2/C1=C/c1ccc[nH]1,16.9% (inactive)
7,COc1cccc(/C=N/NC(=O)c2cnn3c2NC(c2ccccc2)C3)c1Oc1ccccc1 (stereo unspecified),50.2% (inactive)
8,S=c1cc(S)c2cc(Br)ccc2[nH]1,90% (inactive)
9,O=C(NCCc1ccccc1)Nc1ccc2cc3ccc(NC(=O)NCCc4ccccc4)cc3nc2c1,33.8% (inactive)
10,CCN(CC)CCCC(C)Nc1cc(O)cc2cccnc12 (stereo unspecified),113% (inactive)
11,CCOC(=O)C1=C(C)NC(SCc2cc(=O)oc3ccc(F)cc23)=N[C@@H]1c1cccc2ccccc12,102% (inactive)
12,COc1ccc(C(=O)c2cc(OC)c(OC)c(OC)c2)cc1O,-3.92% (active)
13,CCCOC(=O)N[C@H]1CCc2c(Cl)c(OC)c(OC)c(OC)c2-c2ccc(SC)c(=O)cc21,-13.6% (active)
14,Cc1ccc(/C=N/NC(=O)CSc2nc3ccccc3c(=O)n2Cc2ccc(S(N)(=O)=O)cc2)cc1,98.1% (inactive)
15,O=C(CCN1CCCC1)Nc1ccc2c(NCCCCc3ccccc3)c3ccccc3nc2c1,-72.6% (active)
16,CSc1nc2sc3cccc(Cl)c3n2c(=N)c1C#N,102% (inactive)
17,C#CCNC(=O)c1cccc2c1cc(C)n2-c1nc2c(c(NCc3ccccc3)n1)CCCC2,-39.2% (active)
18,Cc1ccc(S(=O)(=O)NNC(=O)/C(=C\c2ccc(Cl)cc2)c2nc3ccccc3s2)cc1,86% (inactive)
19,O=[N+]([O-])CC(c1ccccc1)c1c[nH]c2ccccc12 (stereo unspecified),23.2% (inactive)

row,Structure (SMILES),growth
1,Nc1nc(Nc2ccccc2SSc2ccccc2Nc2nc(N)nc(-c3ccc(C(F)(F)F)cc3)n2)nc(-c2ccc(C(F)(F)F)cc2)n1,72.5% (inactive)
2,CCCCCC(=O)Oc1ccc(/C(=C(\C)c2ccccc2)c2ccc(OCCN3CCCCC3)cc2)cc1,65.9% (inactive)
3,C/C(=N\Nc1cc(C)nc2ccc(Br)cc12)c1ccc([N+](=O)[O-])cc1,84.6% (inactive)
4,COc1cccc(-c2ccc3c(c2)NC(=O)/C3=C\c2ccc[nH]2)c1,39.2% (inactive)
5,CCC(=O)Oc1ccc(/C(=C(\C)c2ccccc2)c2ccc(OCCN3CCCCC3)cc2)cc1,72.3% (inactive)
6,COc1cc(CC(=O)c2ccc(O)c(OC)c2)ccc1O,102% (inactive)
7,Brc1ccc2[nH]cc(-c3cncn3CCc3ccccc3)c2c1,53.3% (inactive)
8,CCNC(=O)Oc1ccc(/C(=C(\C)c2ccccc2)c2ccc(OCCCN(C)C)cc2)cc1,19.7% (inactive)
9,O=C(/C=C/c1ccc(F)cc1)c1ccc(NC(=O)N2CCN(c3cc4c(cc3F)c(=O)c(C(=O)O)cn4C3CC3)CC2)cc1,97.8% (inactive)
10,O=S(=O)(NCCNc1nccc(-c2c(-c3cccc(O)c3)nc3occn23)n1)c1ccccc1,29.4% (inactive)
11,COc1ccc(C(=O)c2cc(C)c(OC)c(C)c2)c(OC)c1N(C(=O)CCl)C(=O)CCl,-20.7% (active)
12,O=C(/C=C/c1ccc[nH]1)c1ccc(-n2ccc(C(F)(F)F)n2)c(F)c1,94.3% (inactive)
13,COc1ccc(C(=O)C2C(C#N)C(C#N)C3c4ccccc4C=CN23)cc1 (stereo unspecified),96.2% (inactive)
14,c1ccc(-c2cn3c(ccc4ccccc43)n2)cc1,32.2% (inactive)
15,CNC(=O)c1cccc(Cn2nc(C)c(NC(=O)c3ccc(COc4ccc(C(F)(F)F)cc4C)cc3)c2C)n1,53.7% (inactive)
16,COc1ccc(OC)c(-c2cc(-c3ccc(Cl)cc3)c3c(N)c(C(=O)c4ccc(Cl)cc4)sc3n2)c1,102% (inactive)
17,CCCOc1ccc(/C=N/Nc2cc(C)nc3ccc(Cl)cc23)cc1,-29.8% (active)
18,O=C(Cc1ccccc1)NNc1nc(Cl)nc(N2CCN(C(c3ccccc3)c3ccccc3)CC2)n1,81.6% (inactive)
19,C#CCNC(=O)[C@H](Cc1ccccc1)NC(=O)[C@]12CC[C@@H](C(=C)C)[C@@H]1[C@H]1CC[C@@H]3[C@@]4(C)CCC(=O)C(C)(C)[C@@H]4CC[C@@]3(C)[C@]1(C)CC2,81.7% (inactive)
